Some of the results follow. A number with no mark means an inactive call. Active and inactive are the calls of the source.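 Rule for the calls: active = fitted AC50 no greater than ten times the top concentration tested (cut at about 17 µM in these data); inconclusive = flat fit with 30 to 70% signal change, or an unreliable fit; inactive = AC50 beyond ten times the top concentration tested.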

A short description of the test: DNA intercalators displacing acridine orange, dose response, counter-screen for LANA–histone interaction inhibitor project, biochemical, fluorescence polarization, cell-free (AID 463198). The following applies: acridine orange-DNA binding.
A word on the AC50: it is the midpoint of the concentration-response curve, whichever way the signal moves. Regarding `COc1ccc(C2C=C(c3ccc(Br)cc3)Nc3nc(NS(C)(=O)=O)nn32)cc1` (centres undefined), the AC50 is more than 35 µM. Consider `O=S(=O)(Nc1cc(Cl)ccc1N1CCOCC1)c1ccccc1Cl`, for which the AC50 is more than 35 µM. With `CN1C(=O)c2cccc3c(N)ccc(c23)C1=O` the figure was 7.65 µM (active); with `Cc1nn(C)cc1N1C(=O)c2cccc3c(N)ccc(c23)C1=O`, 4.91 µM (active).

Source of the values: PubChem BioAssay AID463198 (Broad Institute, 2010).
